# The panel holds about 83,000 compounds, 20% with a hit somewhere; the sample as a whole holds those more often.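 In brief: 96-well plates, 48 h treatment, single concentration, percent growth endpoint.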 Values without a mark were called inactive. Calls of active or inactive are those of the source. Rule for the calls: active = growth percent below 10; inactive = the rest.
# System: 786-0 renal
# Test: NCI-60 one-dose screen, 48 h (100 = growth as untreated, 0 = no growth, -100 = all killed)
# Conditions: 10 µM unless noted
row,Structure (SMILES),growth [%]
1,O=C(NCc1ncc[nH]1)c1ccc(-c2nc3ccc4[nH]ncc4c3c3c2CCCC3)cc1,25.4
2,Cc1c(Cl)cccc1S(=O)(=O)Nc1ccc2c(c1)C(=O)N(C1CCC(=O)NC1=O)C2=O (stereo unspecified),78.9
3,COC(=O)C1(C)CCC[C@]2(C)[C@H]3C[C@H]4C(C(C)C)=C[C@]3(CC[C@@H]12)[C@H]1[C@@H]4[C@@H](OC(=O)c2ccco2)CC[C@@H]1OC(=O)c1ccco1 (stereo partly specified),94.3

# System: COLO 205 colon
# Test: as above
# Conditions: 10 µM unless noted
row,Structure (SMILES),growth
1,CCC(CC)N1C(=O)/C(=c2\sc3n(c2=O)NC2C(N=3)N(CC)C(=O)N2CC)c2ccccc21 (stereo unspecified),37.8%
2,CN1CCN(c2ccc(/C=N/Nc3nc4ccccc4c(=O)n3-c3ccccc3)cc2)CC1,103%
3,CC1=NC2=NC(=O)/C(=C3/N=C(C)C=C(c4ccccc4)N3N)NN2C(c2ccccc2)=C1,114%
4,Nc1ncc(-c2ccc3ncnc(N4CCc5cc(F)c(F)cc54)c3c2)cn1,43.6%
5,COc1ccc(Oc2ccc(/C=N/NC(=O)CSc3nc4ccccc4c(=O)n3-c3ccc(Cl)cc3)cc2)cc1,72.8%
6,COc1ccc2c(c1)Oc1nc(N)c(C#N)c(N)c1C2Sc1ccc(C)cc1 (stereo unspecified),-16.7% (active)
7,CC(=O)C1=C(C)NC(NN)=NC1c1cccc(Cl)c1 (stereo unspecified),114%
8,O=C(NNc1nc2cc(F)ccc2n2c(CO)ccc12)c1cnccn1,8.65% (active)
9,NC(N)=Nc1ccc(Oc2cccc(NC(N)=Nc3ccc(Br)cc3)c2)cn1,16.5%
10,CCOC(=O)C1=NNC(c2ccc(Cl)cc2)C1C(=O)N1C(=S)NC(=O)C1CC(C)C (stereo unspecified),109%
11,CC/C(=C/c1c(O)cccc1OC)c1ccc2c(OC)cccc2[o+]1,110%
12,Cn1ccnc1C(=O)/C=C/c1ccc(CNC(=O)c2ccc(Cl)cc2)cc1,13.6%
13,COc1c(N2CC3CCCNC3C2)c(F)cc2c(=O)c(C(=O)N/N=C/c3ccc(F)cc3)cn(C3CC3)c12 (stereo unspecified),96.3%
14,CN(C)CCNC(=O)c1ccc(-c2nc3ccc4[nH]ncc4c3c3c2CCC3)cc1,-11.6% (active)
15,C=C(C=O)[C@@H]1CC[C@]2(COC(C)=O)CC[C@]3(C)C(CC[C@@H]4[C@@]5(C)CC[C@H](OC(C)=O)C(C)(C)[C@@H]5CC[C@]43C)[C@@H]12 (stereo partly specified),-8.44% (active)
16,COc1c(N2CC3CCCNC3C2)c(F)cc2c(=O)c(C(=O)N/N=C/c3c[nH]c4ccccc34)cn(C3CC3)c12 (stereo unspecified),107%
17,COc1cc(C2N=C(NNc3ccccc3)NC(C)=C2C(C)=O)ccc1O (stereo unspecified),113%
18,CCCCCc1ccc(S(=O)(=O)Nc2cccc(-c3csc(NC(=O)CNCCN(C)C)n3)c2)cc1,74.6%
19,CCCCCc1ccc(S(=O)(=O)Nc2cccc(-c3csc(NC(=O)CCCCCN4CCN(CCO)CC4)n3)c2)cc1,72.8%

row,Structure (SMILES),growth
1,CS(=O)(=O)Nc1cc(-c2ccc3ncc(C#N)c(NCc4ccccc4O)c3c2)cnc1Cl,8.91% (active)
2,CC(=O)N1C(=S)NC(=O)C1CC(C)C (stereo unspecified),110%
3,COc1cc(/C=C2\C(=O)Nc3ccccc32)ccc1OCc1ccc(Cl)cc1,116%
4,COc1cc2oc(-c3cccc(NC(=O)c4cc(N)ccc4Cl)c3)cc(=O)c2c(OC)c1OC,117%
5,COc1ccc(Cn2cc3c(c2-c2cc(OC)c(OC)c(OC)c2)CCc2c(CN4CCCC4)noc2-3)cc1,8.39% (active)
6,CCCCCc1ccc(S(=O)(=O)Nc2cccc(-c3csc(NCCN4CCN(C)CC4)n3)c2)cc1,22.2%
7,CCC1=Cc2cc(OC)ccc2OC12C=Cc1cc(OC)ccc1O2 (stereo unspecified),-6.28% (active)
8,CCCCCc1ccc(S(=O)(=O)Nc2cccc(-c3csc(NC(=O)CCCCCN4CCN(C)CC4)n3)c2)cc1,-34.3% (active)
9,N#Cc1cnc2ccc(-c3cnc4[nH]ncc4c3)cc2c1N1CCc2cc(F)c(Cl)cc21,12%
10,CC(C)C[C@@H]1N[C@@]2(C(=O)Nc3ccccc32)[C@@H](c2ccc(F)cc2)[C@@H]1C(=O)c1ccc(O)cc1,110%
11,O=C(NNc1nc2cc(F)cc(F)c2n2cccc12)c1cnccn1,6.31% (active)
12,O=C(NNc1nc2cc(F)c(F)cc2n2cccc12)c1cnccn1,11.9%
13,O=C(CNc1nc(-c2cccc([N+](=O)[O-])c2)cs1)Nc1cccc([N+](=O)[O-])c1,-30.8% (active)
14,CC(Nc1c(C#N)cnc2ccc(-c3cnc(N)nc3)cc12)c1ccccc1 (stereo unspecified),24%
15,C=CCn1c(SCC(=O)Nc2ccc(C(=O)/C=C/c3ccc(Cl)cc3)cc2)nnc1-c1c[nH]c2ccccc12,107%
16,CCCCCc1ccc(S(=O)(=O)Nc2cccc(-c3csc(NC(=O)CN4CCN(C)CC4)n3)c2)cc1,31%
17,O=C(NCc1ncc[nH]1)c1ccc(-c2nc3ccc4[nH]ncc4c3c3c2CCCC3)cc1,-10.4% (active)
18,Cc1c(Cl)cccc1S(=O)(=O)Nc1ccc2c(c1)C(=O)N(C1CCC(=O)NC1=O)C2=O (stereo unspecified),62.3%
19,COC(=O)C1(C)CCC[C@]2(C)[C@H]3C[C@H]4C(C(C)C)=C[C@]3(CC[C@@H]12)[C@H]1[C@@H]4[C@@H](OC(=O)c2ccco2)CC[C@@H]1OC(=O)c1ccco1 (stereo partly specified),115%

# Reference: PubChem BioAssay (NCI)
